CHRM1 antagonist: human M1 muscarinic receptor antagonists, primary screen, CHO-K1 cells, Fluo-8 calcium fluorescence, 1536-well; Muscarinic acetylcholine receptor M1 (Homo sapiens), P11229; CHO-K1 hM1, ACh EC80 antagonist; inhibition, % at 3 µM; actives 1.3% (n = 360,000); AID 588852, 2011;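 active means percent inhibition above its own plate's cutoff, namely the mean of that plate's compound wells plus 3 SD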;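 further: peak over basal fluorescence ratio during 140 s after agonist addition; 0% = ACh EC80 plus DMSO and 100% = DMSO alone without agonist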
Target sequence (P11229 whole entry, looked up): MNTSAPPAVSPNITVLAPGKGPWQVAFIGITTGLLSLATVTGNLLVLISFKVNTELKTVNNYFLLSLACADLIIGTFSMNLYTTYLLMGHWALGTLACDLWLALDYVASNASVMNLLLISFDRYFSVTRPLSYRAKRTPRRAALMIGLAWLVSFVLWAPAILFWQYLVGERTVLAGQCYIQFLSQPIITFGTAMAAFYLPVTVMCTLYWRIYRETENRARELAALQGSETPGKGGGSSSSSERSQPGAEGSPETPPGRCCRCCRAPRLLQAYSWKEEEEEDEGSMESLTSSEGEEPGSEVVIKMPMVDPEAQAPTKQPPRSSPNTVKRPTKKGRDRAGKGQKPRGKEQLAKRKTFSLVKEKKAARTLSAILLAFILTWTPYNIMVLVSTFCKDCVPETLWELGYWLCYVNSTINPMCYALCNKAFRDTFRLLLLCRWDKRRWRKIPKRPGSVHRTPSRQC
CHO-K1 Ca antag: M1 antagonist counterscreen hit in parental CHO-K1 cells; ATP-induced calcium, Fluo-8 fluorescence; inhibition, % at 3 µM; actives 0.6% (n = 360,000); AID 602250;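 active means inhibition above a per-plate cutoff, the plate's mean sample inhibition plus 3 SD, cut at about 24% in these data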;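 further: 0% = DMSO plus EC80 ATP and 100% = DMSO alone without ATP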
M1 PAM parental: nonselective calcium activators in parental CHO-K1 cells, primary screen, counter-screen for M1 PAM project, cell-based, Fluo-8 calcium fluorescence, full deck, 1536-well; activation, % at 3 µM; ATP EC20; 0% at ATP EC20, 100% at ATP max; AID 602247, 2012; actives 0.02% (n = 360,000);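 active means activation above the run cutoff, the mean activation of all test compounds plus 3 SD, cut at about 40% in these data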;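 further: peak over basal fluorescence ratio in a 140 s read after ATP addition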
CHRM1 agonist: human M1 muscarinic receptor agonists, primary screen, Fluo-8 calcium fluorescence, CHO-K1 cells, HTS; CHO-K1 hM1, agonist mode; 0% DMSO, 100% acetylcholine EC100; Muscarinic acetylcholine receptor M1 (Homo sapiens), P11229; activation, % at 3 µM; AID 588814, 2011; actives 0.33% (n = 360,000);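 active means activation above the run's mean compound activation plus 3 SD, cut at about 16% in these data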;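 further: peak over basal fluorescence ratio within a 140 s kinetic read after compound addition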
CHO-K1 Ca ag: counter-screen for M1 agonists: effect in parental CHO-K1 cells | Fluo-8 calcium fluorescence; scaled to maximal ATP response, vehicle zero | activation, % at 3 µM | actives 0.48% (n = 360,000); in the data active means activation above about 15%;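 further: untransfected CHO-K1 host cells lacking M1 receptor as counterscreen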
M1 PAM: human M1 muscarinic receptor positive allosteric modulators, primary screen, CHO-K1 cells, Fluo-8 calcium fluorescence, 1536-well; CHO-K1 hM1, ACh EC20; 0% = ACh EC20, 100% = maximal ACh; activation, % at 3 µM; AID 588819, 2011; Muscarinic acetylcholine receptor M1 (Homo sapiens), P11229; actives 0.088% (n = 360,000); in the data active means activation above about 19%, passing the limit was not always enough
* hit, by the source's call; . = not tested or not shown. Hits are enriched below; roughly 2.3% of the tested compounds scored in any of these assays.

SMILES	CHRM1 antagonist	CHO-K1 Ca antag	M1 PAM parental	CHRM1 agonist	CHO-K1 Ca ag	M1 PAM
COc1ccccc1N1CC(C(=O)OCC(=O)c2c(N)n(C)c(=O)n(C)c2=O)CC1=O (stereo not given)	-12.9	-11.4	17.5	-1.2	-0.1	7.3
CC(C)(C)OC(=O)NCCCC[C@H](NC(=O)c1nc[nH]c1C(=O)NC(c1ccccc1)c1ccccc1)C(=O)OC(C)(C)C	2.8	3.6	-11.7	0.2	-0.2	4.1
CCOc1cccc(C(=O)NC(=S)Nc2ccccc2)c1	-2.7	-7.2	17.9	-10.2	0.1	-3.5
COc1cc(S(=O)(=O)N2CCn3cccc3C2C)ccc1NC(C)=O (stereo not given)	-1.6	-15.2	9.8	-3.6	1.0	7.2
COCc1c(C(=O)OCC(=O)N2c3ccccc3CC2C)oc2ccccc12 (stereo not given)	8.7	24.4*	-6.7	-1.3	0.0	9.5
CCN1CCN(c2ccc(NC(=O)c3cccc(S(=O)(=O)N4CCCC4)c3)cc2)CC1	74.3*	-1.9	16.3	-7.1	0.7	-28.1
CCOC(=O)C1CCCN(c2c(C(=O)c3ccccc3)cnc3ccc(OC)cc23)C1 (stereo not given)	50.9*	-15.9	61.4*	61.5*	3.6	-29.2
COc1ccc(N/N=C(\C#N)C(=N)SCc2ccccc2)cc1	-1.5	-14.3	7.7	4.4	18.1*	2.2
CC(C)S(=O)(=O)c1csc(C(=O)Nc2ccc(F)cc2)c1N	-4.6	4.3	13.8	6.9	21.4*	9.0
O=C(NCc1ccc(F)cc1)C(c1ccccc1)N(C(=O)c1csnn1)c1ccccc1 (stereo not given)	29.0*	-2.8	-3.0	-9.3	7.2	-20.5
Cc1cc(CSc2ccccc2)ccc1NC(=O)c1ccc(Cl)c([N+](=O)[O-])c1	-9.6	27.8*	6.1	-5.0	-0.7	-0.3
CCc1ccccc1N1CC(C(=O)N2Cc3ccccc3CC2C(N)=O)CC1=O (stereo not given)	-13.3	-9.3	-4.7	-2.3	-0.5	8.8
COc1ccccc1C1/C(=C(\O)c2ccc3c(c2)OCCO3)C(=O)C(=O)N1Cc1cccnc1 (stereo not given)	-4.4	2.4	6.5	-1.4	-0.3	0.5
CCc1nnc(SCC(=O)NC2CCCCC2)nc1CC	-13.3	-19.6	28.4	-4.4	1.2	14.6
COCCNC(=O)Cc1ccc(F)cc1	-13.0	-12.1	19.3	-5.8	0.5	12.7
CCOC(=O)N1CCN(C(=O)c2ccc3c(c2)NC(=O)/C(=C\c2ccc(OC)c(OC)c2)S3)CC1	51.5*	-20.9	11.3	-13.9	4.1	-41.0
CCCCC[C@@H](/C=C/C1C(=O)C=C[C@H]1C/C=C\CCCC(=O)OC)OC(C)=O (stereo not given in full)	8.5	-8.4	11.2	-7.0	3.9	-5.0
O=C(Nc1ccc(N2CCOCC2)cc1)c1cccc(S(=O)(=O)N2CCCCC2)c1	-24.7	-9.7	11.4	-2.5	1.7	-7.2
Cc1cccc(OCC(=O)Nc2ccc(N3CCN(C(=O)c4ccccc4)CC3)cc2)c1C	26.9*	3.7	-3.0	0.9	9.8	-12.4
COc1ccc(C2=NOC(Cn3nc(-c4ccccc4)cc3C(=O)NCc3ccccc3OC)C2)cc1 (stereo not given)	18.6	-8.6	-3.9	-4.2	-0.4	-12.0
COc1cccc(C(=O)NC(=S)Nc2ccc(N3CCCC3)cc2)c1	10.7	-12.4	11.2	-5.3	0.2	-5.1
O=C(CN(C(=O)CCC(=O)Nc1nccs1)C1CCCC1)NCc1ccc2c(c1)OCO2	-5.7	-9.7	20.1	-12.7	1.0	13.9
CSc1nc(C)c(C(=O)C[n+]2ccccc2C)cc1C#N	39.9*	-13.7	11.5	-6.2	0.3	-19.2
COc1ccc(C2c3c(-c4cc(Cl)c(C)cc4O)n[nH]c3C(=O)N2Cc2cccnc2)cc1OC (stereo not given)	79.6*	1.5	12.3	-6.0	0.2	-21.3
CC(C)(C)c1ccc(-n2nc(C#N)c(Cl)cc2=O)cc1	44.6*	30.2*	-11.4	-10.6	1.2	-17.5
SMILES	CHRM1 antagonist	CHO-K1 Ca antag	M1 PAM parental	CHRM1 agonist	CHO-K1 Ca ag	M1 PAM
CC(=O)Nc1ccc(NC(=O)Cn2c(=O)n(-c3ccccc3)c(=O)c3oc4ccccc4c32)cc1	-5.0	0.6	17.2	0.8	15.3*	8.4
COc1ccc(CN(C(=O)Cc2c[nH]c3ccccc23)C(C(=O)NC2CCCCC2)c2ccc(C)o2)cc1 (stereo not given)	14.3	-1.3	4.8	-6.9	1.6	-10.1
CC(=O)Nc1ccc(S(=O)(=O)NCCc2ccc3c(c2)OCCO3)cc1	-6.5	-3.2	7.6	-0.9	0.2	4.9
COc1ccc(N(C)S(=O)(=O)c2ccc(Cl)c(C(=O)NNC(=O)c3ccccc3O)c2)cc1	3.8	3.9	-1.3	-2.3	3.8	-3.0
Cc1ccc(S(=O)(=O)N2CCOC2CNC(=O)C(=O)NCCCN2CCOCC2)cc1 (stereo not given)	-28.7	-4.8	-14.8	-0.7	0.3	23.5*
Cc1ccc(NC(Cc2cc(C)no2)c2ccccc2)cc1 (stereo not given)	-0.7	-17.2	46.0*	3.4	14.0	8.1
CCOC1=C2CN(S(=O)(=O)c3ccc(C)cc3)[C@@H](c3ccccc3)C[C@H]2[C@H]2C(=O)N(c3ccccc3)C(=O)[C@H]2C1	11.2	28.3*	4.7	-3.5	3.2	-1.2
CCOc1ccc(OCc2ccc(C(=O)N3N=C(C(F)F)CC3(O)C(F)F)o2)cc1 (stereo not given)	9.0	-5.8	8.9	-6.9	1.6	-5.5
CC(O)(c1ccncc1)c1nc(-c2cccc(C(F)(F)F)c2)cs1 (stereo not given)	29.8*	5.5	4.5	-2.0	7.3	-10.6
CC(=O)Nc1ccc(NC(=O)C/C(C)=N/NC(=O)c2cccc3ccccc23)cc1	-15.0	-4.1	12.6	-2.9	2.5	5.7
CCOc1ccc(C(=O)N2CCc3ccccc32)cc1OCC	-8.0	-12.1	19.3	-4.2	0.8	4.5
COC(=O)c1cc(NC(=O)Cc2ccccc2[N+](=O)[O-])cc(C(=O)OC)c1	3.2	3.3	2.3	4.4	15.4*	-0.8
CCCCOc1ccc(C(=O)OC2CC(C)N(C)CC2C)cc1 (stereo not given)	44.4*	-16.0	15.1	-6.4	0.4	-24.8
COc1ccccc1CN(C)C(=O)CN1C(=O)c2ccccc2C1=O	2.5	-7.0	3.2	-3.5	0.2	1.9
O=[N+]([O-])c1ccc(S(=O)(=O)N2CCN(C3CCN(Cc4ccccc4)CC3)CC2)cc1	12.3	-9.5	2.3	-12.7	9.3	-20.4
O=[N+]([O-])c1cc([N+](=O)[O-])c(Oc2c(Cl)cccc2Cl)cc1NN1CCCCC1	-4.5	-7.8	7.3	-4.3	0.7	3.3
CCOC(=O)N1CCN(CCC(=O)Nc2cccc(Cl)c2C)CC1	38.8*	-4.4	6.0	51.7*	0.6	-26.7

Source: PubChem
